The source made the active and inactive calls. How the source made its calls: active means hit-call score of the fitted dose curve at least 0.9, where 1 is the maximum; inactive means score below 0.9.
experiment: APR_HepG2_StressKinase_1hr: Apredica 1-hour HepG2 Assay for Stress Kinase (AID 2282906); conditions: HepG2 stress kinase (phospho-c-Jun) imaging, actives raise or lower the signal
Procedure: APR_HepG2_1hr is a cell-based, multiplexed-readout assay that uses HepG2, a human liver cell line, with measurements taken at 1 hour after chemical dosing in a 384-well plate.APR_HepG2_StressKinase_1hr is one of 10 assay component(s) measured or calculated from the APR_HepG2_1hr assay. It is designed to make measurements of enzyme activity, a form of enzyme reporter, as detected with fluorescence intensity signals by HCS Fluorescent Imaging technology.Data from the assay component APR_HepG2_StressKinase_1hr was analyzed into 1 assay endpoint. This assay endpoint, APR_HepG2_StressKinase_1hr, was analyzed with bidirectional fitting relative to DMSO as the negative control and baseline of activity. Using a type of enzyme reporter, measures of protein for gain or loss-of-signal activity can be used to understand the signaling at the pathway-level as they relate to the gene . Furthermore, this assay endpoint can be referred to as a primary readout, because this assay has produced multiple assay endpoints where this one serves a signaling function. To generalize the intended target to other relatable targets, this assay endpoint is annotated to the cell cycle intended target family, where the subfamily is stress response.
Cells were treated with dimethyl sulfoxide (DMSO) as a solvent control at a final concentration of 0.5% v/v or with compounds in DMSO with a resulting final DMSO concentration of 0.5% v/v. Compound treatment was done at concentrations of 0.39, 0.78, 1.56, 3.12, 6.24, 12.5, 25, 50, 100, and 200 uM in duplicate on each plate. Cells were treated with compounds for 1, 24, or 72 hr. Carbonyl […] m-chloro-phenylhydrazone (CCCP) and taxol were used as positive controls for mitochondrial function and cytoskeletal stability, respectively; DMSO served as the negative control for this experiment. Cells were fixed by the direct addition of 50 uL formaldehyde in Hank's Balanced Salt Solution (HBSS) to a final concentration of 3.7%. After incubation in the fixation medium for 30 min at room temperature (293-298 K), cells were rinsed twice with HBSS and treated with cell permeabilization buffer (16 uL of 0.5% Triton X-100) for 10 min at room temperature (293-298 K) before labeling. For mitochondrial membrane potential and mitochondrial measurements, pre-fixed cells were incubated with 50 uL of MitoTracker Red CMXRos (Invitrogen) at a concentration of 250 nM for 30 min before fixation. In the remaining cases, post-fixed cells were labeled by incubation with a multiplexed mixture of primary antibodies in HBSS for 60 min at room temperature (293-298 K) to detect immunoreactivity of c-Jun (1:500), phospho-histone H3 (1:100), phospho-histone H2A.x (1:200), p53 (1:400), alpha-tubulin (1:200) and Hoechst 33342 (2 ug/mL). Cells were labeled for multiplexed imaging on two separate plates: a) Hoechst 33342, MitoTracker Red, phospho-histone H3, and alpha-tubulin, and b) Hoechst 33342, phospho-histone H2A.x, and c-Jun. A final rinse with HBSS (50 uL) was performed before analysis. The primary and secondary antibodies for the proteins were phospho-histone H3 (rabbit anti-phospho-histone H3 and FITC-donkey anti-rabbit IgG), phospho-histone H2A.x (mouse anti-phospho-histone H2A.x and FITC-donkey anti-mouse IgG), c-Jun (rabbit anti-phospho-c-Jun and Cy3-donkey anti-rabbit IgG), p53 (sheep anti-p53 and Cy5-donkey anti-sheep IgG), alpha-tubulin (mouse anti-alpha-tubulin and Cy5-donkey anti-mouse IgG). These antibodies are available as the CellCiphr HepG2 assay kit (Millipore).Digital images of each well were captured using a Cellomics ArrayScan VTI (Thermo Scientific Cellomics) (0.8 NA objective, 0.63x optical coupler, and XF-93 filter set) at 20x magnification. The images were acquired using the autofocus feature of the ArrayScan instrument, which entails the following steps. First, the camera focuses on channel 1 (Hoechst 33342), where nuclei are identified. Second, a Z offset of 1 um is used for capturing mitochondria (MitoTracker Red). […]

SMILES	outcome	AC50
CCOP(=O)(SC(C)CC)N1CCSC1=O (stereo not given)	inactive	–
CC(C1CC1)C(O)(Cn1cncn1)c1ccc(Cl)cc1 (stereo not given)	inactive	–
CCOC(=O)CC(SP(=O)(OC)OC)C(=O)OCC (stereo not given)	inactive	–
CCOP(=S)(Oc1cnc(C(C)(C)C)nc1)OC(C)C (stereo not given)	inactive	–
Cc1cc(C2CC2)nc(Nc2ccccc2)n1	inactive	–
CC(Oc1cccc(Cl)c1)C(=O)O (stereo not given)	inactive	–
Cc1nn(-c2cc(NS(C)(=O)=O)c(Cl)cc2Cl)c(=O)n1C(F)F	inactive	–
O=[N+]([O-])c1cc(C(F)(F)F)c(Cl)c([N+](=O)[O-])c1Nc1ncc(C(F)(F)F)cc1Cl	–	9.87 µM (active)
CON=C(C(=O)OC)c1ccccc1CON=C(C)c1cccc(C(F)(F)F)c1	inactive	–
CCCOCC(=Nc1ccc(Cl)cc1C(F)(F)F)n1ccnc1	inactive	–
CC1=NNC(=O)N(/N=C/c2cccnc2)C1	inactive	–
COP(=O)(OC)OC(Br)C(Cl)(Cl)Br (stereo not given)	inactive	–
COP(=O)(OC)C(O)C(Cl)(Cl)Cl (stereo not given)	inactive	–
CCOP(=S)(OCC)OC(Cl)C(Cl)(Cl)Cl (stereo not given)	inactive	–
CC(C)=CC1C(C(=O)OCN2C(=O)C3=C(CCCC3)C2=O)C1(C)C (stereo not given)	inactive	–
COP(=O)(NC(C)=O)SC (stereo not given)	inactive	–
CCOP(=S)(OCC)SCCSCC	inactive	–
Cc1ccn2nc(S(=O)(=O)Nc3c(F)cccc3F)nc2n1	inactive	–
CCOP(=O)(OCC)Oc1cc(C)nc(C(C)C)n1	inactive	–
CNc1cnn(-c2cccc(C(F)(F)F)c2)c(=O)c1Cl	inactive	–

SMILES	outcome	AC50
CCOP(=S)(OCC)Oc1ccc2c(C)c(Cl)c(=O)oc2c1	inactive	–
CCCOc1nn(C(=O)NS(=O)(=O)c2ccccc2C(=O)OC)c(=O)n1C	inactive	–
S=C1NCCN1	inactive	–
CCc1cccc(CC)c1N(COC)C(=O)CCl	inactive	–
CC1(C(=O)Nc2ccc(O)c(Cl)c2Cl)CCCCC1	inactive	–
CSC1=N[C@@](C)(c2ccccc2)C(=O)N1Nc1ccccc1	inactive	–
O=C(O)c1cc(Oc2ccc(C(F)(F)F)cc2Cl)ccc1[N+](=O)[O-]	inactive	–
COc1ccc(C(=CC(=O)N2CCOCC2)c2ccc(Cl)cc2)cc1OC	inactive	–
C#CCC1=C(C)C(OC(=O)C2C(C=C(C)C)C2(C)C)CC1=O (stereo not given)	inactive	–
CNC(=O)Oc1cccc2c1OC(C)(C)O2	inactive	–
CCCCOC(=O)[C@@H](C)Oc1ccc(Oc2ccc(C#N)cc2F)cc1	inactive	–
FC(F)C(F)(F)OCC(Cn1cncn1)c1ccc(Cl)cc1Cl (stereo not given)	inactive	–
CN(C)NC(=O)CCC(=O)O	inactive	–
CCNc1nc(Cl)nc(NC(C)(C)C#N)n1	inactive	–
CSc1nc(NC(C)C)nc(NC(C)C)n1	inactive	–
CN1COCN(Cc2cnc(Cl)s2)C1=N[N+](=O)[O-]	inactive	–
C=C(C)[C@H]1Cc2c(ccc3c2O[C@@H]2COc4cc(OC)c(OC)cc4[C@@H]2C3=O)O1	inactive	–
COP(=O)(OC)SCn1c(=O)oc2cc(Cl)cnc21	inactive	–
CSc1nnc(C(C)(C)C)c(=O)n1N	inactive	–
CN(C)C(=O)Nc1cccc(C(F)(F)F)c1	inactive	–

From PubChem BioAssay (EPA / NIEHS)
